Assay results: paper PMC8384837, “Expanding the binding specificity for RNA recognition by a PUF domain”
Residue numbers refer to the chain shown, from its start.

How the values were obtained:
Test in all cases: yeast three-hybrid, YBZ-1, SC-Leu-His + 0.5 mM 3-AT, 4 days
Conditions in all cases: tags: N-Gal4 AD-HA kept; label: inside an RPR1-promoter hybrid RNA with tandem MS2 sites; ssRNA
PUM1 PUF domain R5-AVR = PUM1 PUF domain R5-AVR (Homo sapiens, UniProt Q14671 828-1176, C1007A;R1008V;Q1011R)
In short: (§1)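 The interaction score is the log change in variant frequency from input to selection. Scores were computed in log2 with a pseudocount of 1 for absent variants, using Illumina sequencing of PCR-amplified repeat regions. The input came from four days on SC-Leu and the selection from four days on SC-Leu-His + 0.5 mM 3-AT. The cells were strain YBZ-1 (LexA–MS2 coat fusion, HIS3 reporter) co-expressing Pumilio-1 PUF domain libraries and matching RNA elements from a centromeric plasmid.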

PUM1 PUF domain R5-SRQ = PUM1 PUF domain R5-SRQ (Homo sapiens, UniProt Q14671 828-1176, C1007S)
In short: as §1

PUM1 PUF domain R4-SNC = PUM1 PUF domain R4-SNC (Homo sapiens, UniProt Q14671 828-1176, N971S;H972N;Q975C)
In short: as §1

PUM1 PUF domain R3-EFE = PUM1 PUF domain R3-EFE (Homo sapiens, UniProt Q14671 828-1176, C935E;R936F;Q939E)
In short: as §1

PUM1 PUF domain R5-KHC = PUM1 PUF domain R5-KHC (Homo sapiens, UniProt Q14671 828-1176, C1007K;R1008H;Q1011C)
In short: as §1

PUM1 PUF domain R8-VWK = PUM1 PUF domain R8-VWK (Homo sapiens, UniProt Q14671 828-1176, N1122V;Y1123W;Q1126K)
In short: as §1

PUM1 PUF domain R6-SYS = target: T1, PUM1 PUF domain R6-SYS (Homo sapiens, UniProt Q14671 828-1176, N1043S;Q1047S)
T1 sequence: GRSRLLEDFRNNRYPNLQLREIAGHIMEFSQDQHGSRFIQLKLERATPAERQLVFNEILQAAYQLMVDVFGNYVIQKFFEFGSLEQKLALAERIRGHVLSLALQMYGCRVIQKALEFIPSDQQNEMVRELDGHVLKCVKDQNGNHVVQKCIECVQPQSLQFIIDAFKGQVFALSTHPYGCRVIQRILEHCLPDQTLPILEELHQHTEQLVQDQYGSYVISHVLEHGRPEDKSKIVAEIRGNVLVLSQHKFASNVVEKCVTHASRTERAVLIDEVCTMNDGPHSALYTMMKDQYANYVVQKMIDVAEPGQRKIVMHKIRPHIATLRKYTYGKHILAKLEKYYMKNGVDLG
In short: as §1

PUM1 PUF domain R6-AFG = target: T2, PUM1 PUF domain R6-AFG (Homo sapiens, UniProt Q14671 828-1176, N1043A;Y1044F;Q1047G)
T2 sequence: T1 sequence with S216A, Y217F, S220G
In short: as §1

PUM1 PUF domain R3-RTL = PUM1 PUF domain R3-RTL (Homo sapiens, UniProt Q14671 828-1176, C935R;R936T;Q939L)
In short: as §1

PUM1 PUF domain R2-KKG = PUM1 PUF domain R2-KKG (Homo sapiens, UniProt Q14671 828-1176, N899K;Y900K;Q903G)
In short: as §1

**Q.** “GGCUAGAACUAGUGGAUCCCCCGGCGCCCGGCGGCUCGAGCCCGGGUAAGUGUGAAUAGUCUGCAUGCCGCCGGGCGCCAUGCCUGCAGGUCGACUCUAGAAAACAUG” was tested. Which binding signal (PUM1 PUF domain R5-AVR) did it give?
**A.** 0.2 log2 enrichment (interaction score)

**Q.** And the binding signal (PUM1 PUF domain R5-SRQ)?
**A.** 3.6 log2 enrichment (interaction score)

**Q.** “GGCUAGAACUAGUGGAUCCCCCGGCGCCCGGCGGCUCGAGCCCGGGUAAGUGUAUAUAGUCUGCAUGCCGCCGGGCGCCAUGCCUGCAGGUCGACUCUAGAAAACAUG” was tested. Which binding signal (PUM1 PUF domain R4-SNC) did it give?
**A.** 3.92 log2 enrichment (interaction score)

**Q.** For “GGCUAGAACUAGUGGAUCCCCCGGCGCCCGGCGGCUCGAGCCCGGGUAAGUGUAAGUAGUCUGCAUGCCGCCGGGCGCCAUGCCUGCAGGUCGACUCUAGAAAACAUG”, which binding signal (PUM1 PUF domain R3-EFE) is on record?
**A.** 5.2 log2 enrichment (interaction score)

**Q.** How did the binding signal (PUM1 PUF domain R5-AVR) turn out when “GGCUAGAACUAGUGGAUCCCCCGGCGCCCGGCGGCUCGAGCCCGGGUAAGUGUAAAUAGUCUGCAUGCCGCCGGGCGCCAUGCCUGCAGGUCGACUCUAGAAAACAUG” was run?
**A.** 1.73 log2 enrichment (interaction score)

**Q.** And the binding signal (PUM1 PUF domain R5-KHC)?
**A.** 3.4 log2 enrichment (interaction score)

**Q.** And the binding signal (PUM1 PUF domain R4-SNC)?
**A.** 2.78 log2 enrichment (interaction score)

**Q.** And the binding signal (PUM1 PUF domain R8-VWK)?
**A.** 4.11 log2 enrichment (interaction score)

**Q.** What about the binding signal (PUM1 PUF domain R6-SYS) of the same sequence?
**A.** 3 log2 enrichment (interaction score)

**Q.** And the binding signal (PUM1 PUF domain R6-AFG)?
**A.** 3.11 log2 enrichment (interaction score)

**Q.** For “GGCUAGAACUAGUGGAUCCCCCGGCGCCCGGCGGCUCGAGCCCGGGUAAGUGUAAUUAGUCUGCAUGCCGCCGGGCGCCAUGCCUGCAGGUCGACUCUAGAAAACAUG”, which binding signal (PUM1 PUF domain R3-EFE) is on record?
**A.** 3.56 log2 enrichment (interaction score)

**Q.** What about the binding signal (PUM1 PUF domain R3-RTL) of the same sequence?
**A.** 2.61 log2 enrichment (interaction score)

**Q.** “GGCUAGAACUAGUGGAUCCCCCGGCGCCCGGCGGCUCGAGCCCGGGUAAGUGUACAUAGUCUGCAUGCCGCCGGGCGCCAUGCCUGCAGGUCGACUCUAGAAAACAUG” was tested. Which binding signal (PUM1 PUF domain R4-SNC) did it give?
**A.** 2.48 log2 enrichment (interaction score)

**Q.** With “GGCUAGAACUAGUGGAUCCCCCGGCGCCCGGCGGCUCGAGCCCGGGUAAGUGUCAAUAGUCUGCAUGCCGCCGGGCGCCAUGCCUGCAGGUCGACUCUAGAAAACAUG” as the sequence, how does the binding signal (PUM1 PUF domain R5-AVR) read?
**A.** 4.64 log2 enrichment (interaction score)

**Q.** Which binding signal (PUM1 PUF domain R2-KKG) does the source give for “GGCUAGAACUAGUGGAUCCCCCGGCGCCCGGCGGCUCGAGCCCGGGUAAGUGUAAAGAGUCUGCAUGCCGCCGGGCGCCAUGCCUGCAGGUCGACUCUAGAAAACAUG” here?
**A.** 7.11 log2 enrichment (interaction score)

**Q.** Which binding signal (PUM1 PUF domain R5-KHC) does the source give for “GGCUAGAACUAGUGGAUCCCCCGGCGCCCGGCGGCUCGAGCCCGGGUAAGUGUUAAUAGUCUGCAUGCCGCCGGGCGCCAUGCCUGCAGGUCGACUCUAGAAAACAUG” here?
**A.** 6.52 log2 enrichment (interaction score)
